Data: PubChem BioAssay AID493194 (Broad Institute, 2011)
Entries with a potency or affinity are not part of this list. Results filed as inconclusive are left out.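 Rule for the calls: active = a valid curve of falling signal whose half-effect concentration is at most ten times the top tested dose; inconclusive = flat curve at 30 to 70% inhibition, or poor fit; inactive = signal rise, flat within 30%, or potency beyond limit.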

target: Scavenger receptor class B member 1 (Mus musculus) (UniProt Q61009); test: mouse SR-BI DiI-HDL uptake blockers – ldlA[mSR-BI] cells, fluorescence, cherry pick, dose response (AID 493194); conditions: CHO ldlA[mSR-BI] DiI-HDL uptake fluorescence, 3 h; series mostly up to 35 µM; activity change, negative = inhibition: at the top concentration;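 note: CHO cells lacking LDL receptor and overexpressing mouse SR-BI; cellular uptake of fluorescently labeled HDL measured as cell fluorescence; 0% = median of neutral control wells and -100% = median of positive control wells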
Sequence (Q61009 whole entry, looked up): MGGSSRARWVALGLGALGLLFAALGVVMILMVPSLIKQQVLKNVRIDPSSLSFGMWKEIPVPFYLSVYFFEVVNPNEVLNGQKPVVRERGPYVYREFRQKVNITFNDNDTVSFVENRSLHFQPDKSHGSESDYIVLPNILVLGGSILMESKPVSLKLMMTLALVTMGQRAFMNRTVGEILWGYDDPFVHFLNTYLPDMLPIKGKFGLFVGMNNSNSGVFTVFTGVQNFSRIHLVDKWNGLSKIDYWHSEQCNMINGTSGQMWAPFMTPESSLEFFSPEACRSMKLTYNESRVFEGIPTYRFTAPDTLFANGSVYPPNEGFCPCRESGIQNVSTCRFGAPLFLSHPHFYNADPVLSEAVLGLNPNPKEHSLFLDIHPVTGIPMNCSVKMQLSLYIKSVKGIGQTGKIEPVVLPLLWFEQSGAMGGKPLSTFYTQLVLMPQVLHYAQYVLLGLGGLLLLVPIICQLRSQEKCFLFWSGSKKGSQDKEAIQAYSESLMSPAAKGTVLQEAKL

Activity change, negative = inhibition, inactive:
COC(=O)c1ccc(C(=O)Nc2nc3cc(N)c(C)cc3s2)cc1 -23.6%
Cc1cccc(N2CCN(C(=O)Cn3cccc3C(=O)c3ccccc3)CC2)c1C -20.2%
O=C(OCc1ccccc1)N1CCC2CC1c1cc(-c3ccc(F)cc3)ccc12 (stereo not given) 0.578%
CCN(C(=O)COn1nnc2ccc(S(=O)(=O)N(C)C)cc21)C1CCS(=O)(=O)C1 (stereo not given) -1.5%
O=C(Nc1ccc(N2CCOCC2)cc1)c1cccc(S(=O)(=O)N2CCC(Cc3ccccc3)CC2)c1 21.7%
COc1ccc(C)cc1N(CC(=O)NC1CCCC1)C(=O)Cn1nnc(-c2ccc(C)o2)n1 0.096%
O=C(NCc1ccccc1Cl)C1CCN(C(=O)c2sccc2-n2cccc2)CC1 -19.4%
Cc1sc(NC(=O)CN2CCOCC2)nc1-c1ccc2c(c1)CCN2S(=O)(=O)c1ccccc1 -0.043%
Cc1cc2oc(=O)cc(CN3CCN(C/C=C/c4ccccc4)CC3)c2cc1O 24.4%
COC(=O)[C@@]1(Cc2ccc(F)cc2)[C@H]2c3cc(C(=O)N4CCCC4)n(CCCNc4ncc(C(F)(F)F)cc4Cl)c3C[C@H]2CN1C(=O)c1ccccc1 22.1%
COc1cc2c(cc1OC)-c1cc(OCc3ccccc3Cl)nc(=O)n1CC2 3.79%
CCCCCCC(=O)Nc1nc(C)c(-c2csc(Nc3ccc(Cl)cc3)n2)s1 8.24%
COc1ccccc1-n1cnc2cc(NCc3ccco3)ccc21 -0.766%
COc1cccc(-c2csc(N3CCN(CC(=O)NNC(=O)c4ccc(Br)cc4)CC3)n2)c1 -9.53%
COc1ccccc1NC(=O)CN1CCN(CC(=O)Nc2ccc(OCc3ccccc3)cc2)CC1 21.2%
